Hits are enriched below; roughly 5.7% of the tested compounds scored in any of these assays.
Nrf2 inh: blocks Nrf2 signaling; 360,000 compounds, 2.1% hits; A549 ARE-Fluc reporter, luciferase luminescence, 18-24 h; Potency, µM (top dose mostly 46 µM), for the others: at the top dose activity change, negative = inhibition, actives largely listed as inhibitors; also: potency is read from the fitted curve at half-maximal effect; nearly all actives have a fitted effect of over 60% in size
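Cells were seeded and rested 2 h, then exposed to compounds for 18-24 h. CellTiter-Fluor was read first as a viability measure. BugLite was added 15 min before the final luminescent read of ARE-luciferase activity in A549 cells.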
KB-V1 cytotox: kills drug-selected multidrug resistant KB-V1 cells; KB-V1 MDR cells viability, CellTiter-Glo, 72 h; Potency, µM (titrated, usually from 46.1 µM), most hits filed as cytotoxic; 400,000 compounds, 3.4% hits; AID 1347076; also: potency is read from the fitted curve at half-maximal effect; nearly all actives have a fitted effect of over 60% in size
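Luminescent ATP read-out (CellTiter-Glo, 10 min) measures survival of drug-selected KB-V1 MDR cells after 72 h, 37 degrees C compound exposure. Medium: phenol-red-free DMEM, 10% FBS. Values from fitted concentration-response curves.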
Giardia kill: kills Giardia lamblia; Giardia lamblia trophozoite viability; activity change, % at 7.66 µM, hits read low; 340,000 compounds, 0.15% hits; AID 540267; in the data active = activity change below about -80%; inconclusive = between about -30% and that limit;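 also: parasites exposed to compound for two days anaerobically before the ATP read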
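Media and compound were dispensed first, then trophozoites at 100 cells/well; plates sat 48 hrs at 37 deg C without oxygen before ATP luminescence reagent was added and read after 15-30 min at room temperature.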
KB-3-1 cytotox: KB-3-1 parental cell cytotoxicity | KB-3-1 viability, CellTiter-Glo ATP luminescence, 72 h | Potency, µM (highest dose often 46.1 µM), most hits filed as cytotoxic | 400,000 compounds, 1.4% hits; also: potency is read from the fitted curve at half-maximal effect; nearly all actives have a fitted effect of over 60% in size
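Using CellTiter-Glo luminescence, growth of non-resistant KB-3-1 adenocarcinoma cells is assessed 72 h after pin-tool compound addition at 37 °C. Normalized responses across the concentration series yield fitted curves.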
A549 tox: counter-screen for Nrf2 inhibitors: cytotoxicity in A549 cells. A549 ARE-Fluc cells, CellTiter-Fluor viability, 18-24 h. Potency, µM (titrated, usually from 46 µM), for the others: at the highest dose activity change, negative = cytotoxicity, hits mostly inhibitors. 390,000 compounds, 0.16% hits; also: potency is read from the fitted curve at half-maximal effect
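A549 ARE-Fluc cells in 5% FBS OPTI-MEM, 5000 cells/well, rested 2 h then exposed to compounds in concentration-response for 18-24 h at 37 °C. Viability by CellTiter-Fluor fluorescence (Ex 405/Em 525) after 30 min; luciferase luminescence (BugLite, 15 min, RT) read afterwards.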
PI4K2A block: PI4K2A (human) kinase inhibition; Q9BTU6; purified PI4K2A, ADP-Glo luminescence, 1 h; hits give low values; activity change, negative = inhibition, % at 76.9 µM; 420,000 compounds, 0.13% hits; AID 1346378; in the data active = activity change below about -50%; inconclusive = mostly about -30% to -49%;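 also: -100% = wells without enzyme as full effect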
Target sequence (Q9BTU6 whole entry, looked up): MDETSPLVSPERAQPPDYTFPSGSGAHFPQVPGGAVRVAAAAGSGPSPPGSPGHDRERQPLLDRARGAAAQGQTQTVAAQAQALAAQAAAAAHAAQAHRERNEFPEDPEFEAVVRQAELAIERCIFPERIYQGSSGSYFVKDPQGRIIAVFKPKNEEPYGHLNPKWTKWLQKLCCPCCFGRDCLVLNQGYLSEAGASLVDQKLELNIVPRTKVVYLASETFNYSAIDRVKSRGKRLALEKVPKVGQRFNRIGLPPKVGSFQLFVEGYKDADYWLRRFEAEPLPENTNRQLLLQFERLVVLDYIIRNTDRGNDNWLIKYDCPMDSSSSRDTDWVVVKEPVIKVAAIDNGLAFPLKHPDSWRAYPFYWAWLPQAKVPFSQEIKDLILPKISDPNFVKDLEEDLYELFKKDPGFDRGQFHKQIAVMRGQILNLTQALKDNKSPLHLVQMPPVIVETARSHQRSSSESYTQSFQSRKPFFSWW
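In this quantitative HTS, ADP production by PI4K2A was quantified luminescently after 1 h at ambient temperature; 100 microM adenosine served as plate-quality control.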
Starred values were filed as active, the others as inactive; i = inactive; ? = inconclusive; . = not tested or not shown; ! = a repeat was not active. Unless noted, calls follow the shape of the dose curve; as a rule, active = well fitted curve in the direction sought with a large enough effect; inconclusive = small, poorly fitted or top-dose-only effect, or another doubt; inactive = no such curve, though single readings can be large; an effect the other way counts as inactive or inconclusive. Unless noted, % is scaled to controls: 0 for no effect and ±100 for the full control effect.

SMILES	Nrf2 inh	KB-V1 cytotox	Giardia kill	KB-3-1 cytotox	A549 tox	PI4K2A block
O=C1/C(=C/c2ccccc2F)SC(=S)N1CCC(=O)N1CCCCC1CCO (stereo not given)	?	i	17	?	?	11
O=C(Nc1nnc(SCC(=O)N2CCCCC2)s1)c1cccs1	19%	21µM*	-1	i	2%	-2
Cn1nccc1NC(=O)Nc1cccc(Cl)c1Cl	16µM*	i	4	?	-1%	-9
COc1ccc(OC)c(S(=O)(=O)Nc2ccc3oc4c(c3c2)C(=O)CCC4)c1	14%	23µM*	12	i	3%	0
Cc1ccsc1C(=O)Nc1ccc2c(c1)OCCO2	?	21µM*	?	?	11%	?
COc1ccc(-c2noc(-c3ccccc3C(=O)NCc3ccco3)n2)cc1	.	?	7	i	11%	-10
CCOC(=O)c1ccccc1Nc1nc2ccc(C)cc2n2nnnc12	10%	i	.	i	2%	1
CC(C)(C)[C@@H]1CCC(=O)N(CC[C@H](N=[N+]=[N-])c2ccccc2)CC1	-6%	21µM*!	14	i	0%	0
O=C(c1ccccc1)N(C(=O)c1ccccc1)c1ncnc2c1C(c1ccccc1)c1c(ccc3ccccc13)O2 (stereo not given)	2.9µM*!	?	-21	?	?	0
CN1c2ccccc2C(C)(C)C12CC(c1cccc(S(=O)(=O)N3CCCC3)c1)=NO2 (stereo not given)	?	6.5µM*	8	?	-6%	-1
O=C(Nc1ccc(N2CCOCC2)cc1)c1cccc(S(=O)(=O)N2CCCCC2)c1	21µM*	i	19	i	-13%	-3
C[C@H]1CCC/C=C/C(=O)c2c(cc(O)c(Cl)c2O)CC(=O)O1	.	.	.	.	.	-28
CN(c1ccccc1C(=O)NCc1ccco1)S(C)(=O)=O	5%	i	5	i	-6%	-5
CCOc1ccc2[nH]c(=O)c(CN(Cc3ccco3)C(=O)c3ccc(Br)cc3)cc2c1	-7%	23µM*	0	?	-7%	-5
COc1ccc(S[C@]2(C(=O)N3CCOCC3)CC(=O)N[C@@H]2c2ccc(OC)cc2)cc1	.	.	.	.	.	-1
CSc1cccc(NC(=O)c2ccc(CN3CCc4ccccc4C3)cc2)c1	?	?	-6	?	-8%	3
Clc1ccc(-c2noc3ncnc(NCCc4ccccc4)c23)cc1	-1%	i	.	i	-2%	0
COc1ccc2oc3cc(C)[n+]([O-])c(-c4ccc(Cl)cc4)c3c2c1	-8%	?	12	?	-14%	4
O=C(Nc1ccc(F)c(C(F)(F)F)c1)Nc1nnc(-c2ccncc2)s1	.	.	.	.	.	-3
CC1Sc2ccc(S(=O)(=O)N3CCC(C(=O)NCCc4ccccc4)CC3)cc2NC1=O (stereo not given)	-28%	i	6	i	0%	9
Cc1ccc(NC(=O)Nc2ccc3c(c2)N(C)C(=O)CS3)cc1C	?	i	-22	i	-11%	0
CC(=O)c1c(C)[nH]c(C(=O)COC(=O)CCSc2ccccc2)c1C	0%	?	5	i	-4%	3
CCOc1ccc(/C=N/n2c(-c3n[nH]c4c3CCC4)n[nH]c2=S)cc1	.	.	.	.	.	4
FC(F)Sc1ccc(-n2c(-c3ccc(Cl)cc3)c[n+]3c2CCC3)cc1	15%	i	-8	?	9%	-5
Cc1cccc(Cn2c(SCc3ccc(C(=O)NC4CCCC4)cc3)nc3ccncc32)c1	21µM*	i	.	i	-6%	1
Cc1ccc(NC(=S)N(C)Cc2cn(C)c3ccccc23)cc1	-5%	21µM*	-22	i	0%	4
O=S(=O)(Nc1ncnc2scc(-c3ccc(F)cc3)c12)c1cc(F)ccc1F	-29%	18µM*	?	?	-5%	0

Compound activity: PubChem BioAssay, National Center for Advancing Translational Sciences (NCATS)
